This is an account of results in PubChem BioAssay (NCI).

Some test systems named below: EKVX NSCLC; SN12C renal; UO-31 renal; ACHN renal; A498 renal; CCRF-CEM leukemia; MOLT-4 leukemia; RPMI-8226 leukemia; OVCAR-8 ovarian; OVCAR-5 ovarian; OVCAR-4 ovarian; SK-OV-3 ovarian; IGROV1 ovarian; OVCAR-3 ovarian; HS 578T breast; NCI/ADR-RES ovarian; T-47D breast; TK-10 renal; CAKI-1 renal; SR leukemia.
Holding throughout (test): NCI-60 one-dose screen, 48 h (100 = growth as untreated, 0 = no growth, -100 = all killed)
Holding throughout (settings): 10 µM unless noted

This is part of a sample that, as a whole, favours compounds with a hit. Of some 83,000 tested, about 20% had one in any assay.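 Values shown are percent growth following 48 h exposure of cells in 96-well plates to a single concentration of compound; below 10 was considered active.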 Values without a mark were called inactive. Calls of active or inactive are those of the source.

Regarding `N#Cc1nc(-c2ccccc2)oc1S(=O)(=O)N1CCCCC1`, the growth in the experiment on EKVX NSCLC was 76.1%; in the experiment on SN12C renal it was 62.5%; in the experiment with UO-31 renal, -82.2% (active); in the experiment on ACHN renal it was -93.4% (active); with A498 renal, 89.9%; in the experiment with CCRF-CEM leukemia, 4.27% (active). For the same molecule, the growth in the experiment with MOLT-4 leukemia was 0.441% (active); in the experiment on RPMI-8226 leukemia, 64.6%; in the experiment on OVCAR-8 ovarian, 89.9%; in the experiment with OVCAR-5 ovarian, 102%; in the experiment with OVCAR-4 ovarian, 101%; with SK-OV-3 ovarian, 132%. Besides, the growth with IGROV1 ovarian is 19.9%; in the experiment with OVCAR-3 ovarian, -54.2% (active); with HS 578T breast, 106%; in the experiment with NCI/ADR-RES ovarian, 99.3%; in the experiment with T-47D breast, 49.9%.

For `Cc1ccc(/C=C/c2nn3c(-c4ccco4)nnc3s2)cc1C`, the growth is 82.8% with EKVX NSCLC; 90.8% with SN12C renal; 116% with TK-10 renal; 102% in the experiment with ACHN renal; 90.8% in the experiment on CAKI-1 renal; 87% in the experiment with A498 renal. The growth in the experiment on CCRF-CEM leukemia was 104%; in the experiment on MOLT-4 leukemia, 97.8%; with SR leukemia, 90.1%; in the experiment on RPMI-8226 leukemia, 109%; in the experiment on OVCAR-8 ovarian, 88.7%; in the experiment on OVCAR-5 ovarian, 107%. For the same molecule, the growth in the experiment with OVCAR-4 ovarian was 101%; in the experiment with SK-OV-3 ovarian, 116%; in the experiment with IGROV1 ovarian, 97.5%; in the experiment on OVCAR-3 ovarian, 114%; in the experiment with HS 578T breast, 102%; in the experiment with NCI/ADR-RES ovarian it was 108%. Besides, the growth in the experiment with T-47D breast was 102%.

As to `N#Cc1c(-c2ccc(Cl)cc2)nc(SCc2ccc(F)cc2)nc1N1CCNCC1`, the growth in the experiment on EKVX NSCLC was 73.7%; in the experiment with SN12C renal it was 52.2%; in the experiment with TK-10 renal, 92.7%; with ACHN renal, 36%; in the experiment with CAKI-1 renal, 49.8%; with A498 renal, 65%. In addition, the growth in the experiment on CCRF-CEM leukemia is 37%; with MOLT-4 leukemia it was 7.99% (active); in the experiment on SR leukemia, -48.5% (active); in the experiment with RPMI-8226 leukemia, -36.9% (active); in the experiment with OVCAR-8 ovarian, 38.6%; with OVCAR-5 ovarian, 86%. The growth with OVCAR-4 ovarian was 78.7%; in the experiment with SK-OV-3 ovarian, 117%; in the experiment on IGROV1 ovarian, 39.1%; in the experiment with OVCAR-3 ovarian, 37.9%; in the experiment on HS 578T breast, 83.3%; in the experiment with NCI/ADR-RES ovarian, 51.2%. Moreover, the growth in the experiment with T-47D breast is 71.3%.

Take `O=C(CN1C(=O)/C(=C/c2ccccc2)SC1=S)N1CCOCC1`: the growth in the experiment on EKVX NSCLC is 96.3%; with SN12C renal, 94.7%; with ACHN renal, 77.9%; in the experiment with CAKI-1 renal it was 93.7%; with A498 renal it was 112%; in the experiment on CCRF-CEM leukemia, 88%. Moreover, the growth with MOLT-4 leukemia is 99.1%; in the experiment on SR leukemia, 85.8%; in the experiment with RPMI-8226 leukemia, 89.6%; in the experiment on OVCAR-8 ovarian, 102%; with OVCAR-5 ovarian, 97.6%; with OVCAR-4 ovarian, 109%. The growth is 95.4% with SK-OV-3 ovarian; 97.4% in the experiment with IGROV1 ovarian; 115% with OVCAR-3 ovarian; 106% in the experiment on HS 578T breast; 106% with NCI/ADR-RES ovarian; 77.9% with T-47D breast.

As to `O=C1Nc2cc(Cl)ccc2/C1=C\c1ccc(OCc2ccc(Br)cc2F)cc1`, the growth was -18.9% (active) in the experiment with EKVX NSCLC; -70.1% (active) with SN12C renal; -83% (active) in the experiment with ACHN renal; -77.1% (active) with CAKI-1 renal; -75.8% (active) in the experiment with A498 renal; 12.9% with CCRF-CEM leukemia. Also, the growth in the experiment on MOLT-4 leukemia is 22.7%; in the experiment with SR leukemia it was 27.4%; in the experiment on RPMI-8226 leukemia it was -24.3% (active); in the experiment with OVCAR-8 ovarian, -36.7% (active); with OVCAR-5 ovarian, 6.67% (active); in the experiment with OVCAR-4 ovarian it was -54.3% (active). Moreover, the growth in the experiment on SK-OV-3 ovarian is -36.9% (active); with IGROV1 ovarian it was -88.8% (active); in the experiment on OVCAR-3 ovarian, -64.7% (active); in the experiment on HS 578T breast, -26.1% (active); with NCI/ADR-RES ovarian it was -0.106% (active); with T-47D breast, -23.9% (active).

Turning to `COc1ccc2[nH]cc(-c3cc(N)n4nc(-c5c[nH]c6ccc(OC)cc56)cc4n3)c2c1`, the growth in the experiment on EKVX NSCLC is 80.1%; in the experiment with SN12C renal, -64% (active); in the experiment on TK-10 renal, 16.5%; in the experiment with ACHN renal it was -31.9% (active); in the experiment on CAKI-1 renal, -52.1% (active); in the experiment on A498 renal it was 83.1%. Besides, the growth with MOLT-4 leukemia is -2.24% (active); in the experiment with SR leukemia, -23.6% (active); in the experiment with RPMI-8226 leukemia it was -22.7% (active); in the experiment on OVCAR-8 ovarian it was -62.6% (active); in the experiment on OVCAR-5 ovarian it was 8.81% (active); with OVCAR-4 ovarian, -8.27% (active). Moreover, the growth in the experiment on SK-OV-3 ovarian is 144%; with IGROV1 ovarian it was 44.5%; in the experiment on OVCAR-3 ovarian, 103%; with HS 578T breast, 121%; in the experiment on NCI/ADR-RES ovarian, 88.6%; with T-47D breast it was -21.7% (active).

With `Cc1ccc(CNS(=O)(=O)/N=C2\NC(=O)NC2=C(Cl)Cl)cc1`, the growth was 95.6% in the experiment with EKVX NSCLC; 26.4% with SN12C renal; 73% in the experiment on ACHN renal; 94.6% in the experiment on CAKI-1 renal; 56.7% with A498 renal; 16.1% in the experiment with CCRF-CEM leukemia. For the same molecule, the growth with MOLT-4 leukemia is 21%; in the experiment with SR leukemia it was 69.5%; in the experiment on RPMI-8226 leukemia, 14.5%; in the experiment on OVCAR-8 ovarian, 91.2%; in the experiment with OVCAR-5 ovarian, 96.7%; with OVCAR-4 ovarian it was 98.7%. In addition, the growth with IGROV1 ovarian was 101%; with OVCAR-3 ovarian, 88.2%; in the experiment on HS 578T breast, 66.1%; in the experiment with T-47D breast, 48.7%.

Regarding `CS(=O)(=O)c1ccc(-c2nc3ccccn3c2/C=N/Nc2nc(-c3ccc(Cl)cc3)cs2)cc1`, the growth in the experiment on EKVX NSCLC is 96.8%; in the experiment with SN12C renal, 102%; in the experiment on UO-31 renal, 76.2%; in the experiment on ACHN renal, 101%; with A498 renal, 79.9%; in the experiment on MOLT-4 leukemia it was 82%. For the same molecule, the growth was 95.1% with SR leukemia; 82.2% with RPMI-8226 leukemia; 98% in the experiment on OVCAR-8 ovarian; 104% in the experiment with OVCAR-5 ovarian; 105% with OVCAR-4 ovarian; 140% with SK-OV-3 ovarian. Further, the growth in the experiment with IGROV1 ovarian was 115%; with OVCAR-3 ovarian, 124%; with HS 578T breast, 107%; in the experiment with NCI/ADR-RES ovarian it was 104%; in the experiment on T-47D breast, 78%.
